In all, about 2,300 compounds went through this assay and about 20 (0.9%) were called active. Only a selection was taken, and actives are over-represented in it overall. A number with no mark means an inactive call.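 How the source made its calls: active means mean percent activation across replicates above the counterscreen hit cutoff of 9.17%; inactive means the rest.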

Drawing on PubChem BioAssay AID1508607 (The Scripps Research Institute Molecular Screening Center, 2020), this text covers activation for 58 molecules.

This assay deals with Glucose-dependent insulinotropic receptor (Homo sapiens) (UniProt Q8TDV5). The assay can be described thus: GPR119 activators in beta-arrestin cells, confirmation, counter-screen for GPR151 activator project, cell-based, PathHunter beta-arrestin, luminescence, set 2 (AID 1508607).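 Further: 0% = median of sample wells and 100% = wells given EA reagent.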 The note with it: 90 min, at 11.2 µM, hits give high values.
Chain of Glucose-dependent insulinotropic receptor (Homo sapiens) (Q8TDV5 whole entry, looked up): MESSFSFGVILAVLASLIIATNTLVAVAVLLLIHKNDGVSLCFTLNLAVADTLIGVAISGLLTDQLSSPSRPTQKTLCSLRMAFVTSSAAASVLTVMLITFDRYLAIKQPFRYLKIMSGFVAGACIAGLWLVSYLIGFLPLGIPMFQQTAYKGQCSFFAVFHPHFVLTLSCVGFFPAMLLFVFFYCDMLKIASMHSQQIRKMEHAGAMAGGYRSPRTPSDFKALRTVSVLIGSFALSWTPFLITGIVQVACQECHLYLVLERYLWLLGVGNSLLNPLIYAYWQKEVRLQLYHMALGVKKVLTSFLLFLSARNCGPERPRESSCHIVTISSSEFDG
On to `O=C(Cn1c(=O)oc2ccccc21)Nc1cccc(C(F)(F)F)c1`, for which the activation was 3.85%.

For the molecule `CC(C)(C)NC(=O)C1CCN(S(=O)(=O)c2ccc(Br)s2)CC1`, the activation was 3.94%.

Consider `COc1ccc(-c2noc(CCC(=O)Nc3ccc(C)c(C)c3)n2)cc1`, for which the activation is 1.95%.

Take `c1ccc(N2CCOCC2)c(Nc2nc3ccccc3n3cnnc23)c1`: the activation is 0.28%.

For the molecule `CCOC(=O)c1nnn(CC(=O)Nc2cccc(C)c2)c1C(=O)OCC`, the activation was 1.6%.

`COC(=O)c1c(OCC2CCCCO2)cc(=O)n2c1CCN(Cc1ccsc1)CC2` (stereo not drawn): the activation is 0.67%.

Regarding `COc1ccc(-n2ncc3c(Nc4cccc(F)c4)ncnc32)cc1`, the activation is 2.73%.

Regarding `Cc1ccc(C)c(N2CCN(C(=O)c3ccc(S(=O)(=O)c4ccc(Br)cc4)c([N+](=O)[O-])c3)CC2)c1`, the activation was 4.42%.

Take `COC(=O)CN1C(=O)S/C(=C/c2ccco2)C1=O`: the activation is 3.06%.

As to `N#CC1=C2SCN(Cc3ccccc3)CN2C(=O)CC1c1cccc(F)c1` (stereo not drawn), the activation was -1.21%.

Consider `CC(=O)N1CCC(N(C(=S)Nc2cccc(Cl)c2C)C(C)C)CC1`, for which the activation was -0.07%.

Turning to `CCC(CC)C(=O)Nc1nnc(SCC(=O)Nc2cc(C(F)(F)F)ccc2Cl)s1`, the activation was 1.93%.

Turning to `O=C(/C=C/c1ccccn1)NCCN1Cc2ccccc2OC(c2ccccc2)C1` (stereo not drawn), the activation was 1.44%.

As for `COc1cc(C2CC(=O)N3CN(C4CCCCC4)CSC3=C2C#N)cc(OC)c1OC` (stereo not drawn), the activation is -2.01%.

Regarding `O=C(COc1ccc(Cl)cc1Cl)Nc1c2c(nn1-c1ccc(F)cc1)CSC2`, the activation is 3.41%.

In the case of `COc1cc2[nH]c(=O)n(CCC(=O)N3CCC(N4CCCCC4)CC3)c(=O)c2cc1OC`, the activation is -2.11%.

Turning to `CC(=O)c1ccc(N2CCN(C(=O)c3cc4c(C)nc5ccccc5c4o3)CC2)cc1`, the activation was 0.66%.

`OC(COc1ccc(CNCCc2cscn2)cc1)CN1CCc2ccccc2C1` (stereo not drawn): the activation is 3.64%.

In the case of `O=C(CSC1=NC(=O)C(c2ccccc2)C(=O)N1)c1ccccc1` (stereo not drawn), the activation is -3.69%.

Take `CCOC(=O)c1nc(NCc2ccccc2)c2ccccc2n1`: the activation was 2.75%.

Consider `CCOC(=O)C1CCCN(c2c(Nc3cccc(C)c3)c(=O)c2=O)C1` (stereo not drawn), for which the activation is -2.19%.

Turning to `CCN(CC)c1cc(C)c2ccccc2n1`, the activation was 1.75%.

Consider `CCOC(=O)c1c(NC(=O)CSc2c[nH]c3ccccc23)sc2c1CCCCC2`, for which the activation is 4.28%.

Turning to `Cc1cc(Nc2ccc3c(c2)OCO3)nc(Nc2ccc(N3CCOCC3)cc2)n1`, the activation was 1.65%.

In the case of `CCOc1ccccc1CNCc1c(C(=O)O)c(C)n(Cc2cccc(Cl)c2)c1C`, the activation is -3.17%.

For the molecule `CCc1nnc2c3c4c(sc3nc(CC)n12)CCCC4`, the activation is -1.48%.

Regarding `O=C1[C@H]2[C@H]3[C@H](O)[C@H](O)C/C(=N\OCc4ccccc4)[C@H]3CC[C@H]2C(=O)N1C1CCCCC1`, the activation is -1.69%.

As to `CCc1c(C(=O)N2CCN(c3cccc(Cl)c3)CC2)[nH]c(C)c1C(C)=O`, the activation is 20.1% (active).

For `COC(=O)C1=C(N)Oc2c(oc(CO)cc2=O)C1c1c(Cl)cccc1Cl` (stereo not drawn), the activation is 0.48%.

On to `COc1cccc(C(=O)Nc2ccc(-n3nncc3-c3ccc(OC)c(OC)c3)cc2)c1`, for which the activation was 5.22%.

For `CC(C)c1ccc(Cn2ccc3c4c(N)nc(NC5CC5)nc4ccc32)cc1`, the activation is 51.2% (active).

With `CSc1ccccc1N1C(=O)CC(Sc2ccccc2C(=O)O)C1=O` (stereo not drawn), the activation is 2.04%.

Turning to `O=[N+]([O-])c1c(Cl)cc(O)c2c1C1C=CCC1C(c1ccc(Cl)cc1Cl)N2` (stereo not drawn), the activation is 5.29%.

Turning to `CCC(C)NC(=O)c1cc2c(=O)oc3ccccc3c2s1` (stereo not drawn), the activation was 4.04%.

Consider `O=C(CCc1nnc2n(Cc3ccccc3)c(=O)c3ccccc3n12)NCCN1CCCC1`, for which the activation is -0.83%.

Turning to `CCOc1ccccc1NC(=S)N(CCOC)C(C)c1ccccn1` (stereo not drawn), the activation is -1.68%.

As for `O=C(Nc1cc(C(F)(F)F)ccc1Cl)c1ccc(C(=O)C(=O)c2ccccc2)cc1`, the activation was 6.45%.

For `COc1cc(/C=C/C(=O)c2ccc(F)cc2)cc(OC)c1OC`, the activation was 0.62%.

On to `CC(=O)c1c(C)oc2c1c1c(c3ccccc32)OCN(C2CCCC2)C1`, for which the activation is 2.76%.

For `Cc1nccc2[nH]c(=O)c(C(=O)NC3CCN(Cc4ccccc4)CC3)cc12`, the activation is 0.02%.

Turning to `CCN1CCC(N(Cc2ccc(F)cc2)C(=O)Nc2ccccc2F)CC1`, the activation was -1.27%.

Turning to `Cc1c(NC(=O)c2cc(F)cc(F)c2)c(=O)n(-c2ccccc2)n1C`, the activation was -3.89%.

Regarding `COc1ccc(CCNc2ccnc(Nc3ccc(N4CCOCC4)cc3)n2)cc1`, the activation is 10.5% (active).

As for `CC1(C(=O)NCC2Cc3cccc(-c4ncccn4)c3O2)CC1` (stereo not drawn), the activation was 1.78%.

For `CCc1nnc(NC(=O)CSc2nc3cccnc3n2Cc2ccccc2)s1`, the activation is 0.71%.

Consider `CCc1ccc(NC(=O)Cn2nnc(C(=O)OC)c2C(=O)OC)cc1`, for which the activation is -0.08%.

Take `Cc1ccc(-n2nc3c(c2NC(=O)C2(c4ccc(Cl)cc4)CCCC2)CSC3)cc1`: the activation is 3.08%.

On to `C=CCOC(=O)c1[nH]c2c(c1C)C(=O)C(C(=O)OC)C(C)C2` (stereo not drawn), for which the activation is 2.72%.

For `CC(C)CC(NC(=O)C(C)NC(=O)CNC(=O)C(NC=O)C(C)C)C(=O)NC(C)C(=O)NC(C(=O)NC(C(=O)NC(C(=O)NC(Cc1c[nH]c2ccccc12)C(=O)NC(CC(C)C)C(=O)NC(Cc1c[nH]c2ccccc12)C(=O)NC(CC(C)C)C(=O)NC(Cc1c[nH]c2ccccc12)C(=O)NC(CC(C)C)C(=O)NC(Cc1c[nH]c2ccccc12)C(=O)NCCO)C(C)C)C(C)C)C(C)C` (stereo not drawn), the activation was 39.2% (active).

Turning to `CCCCNC(=O)c1ccc(C)c(N2CCCC2=O)c1`, the activation is 0.14%.

`CN1CCN(c2cc(-c3cn[nH]c3)ccc2NC(=O)Cc2cccc(Cl)c2)CC1`: the activation is 11.6% (active).

For `COc1ccc(NC(=O)N2CCC(CN3CCc4ccccc4C3)CC2)cc1`, the activation was -2.3%.

In the case of `COc1ccc(O)c(C2=Nc3ccccc3N=C(c3ccc([N+](=O)[O-])cc3)C2)c1`, the activation is -1.11%.

Turning to `O=C(O)c1cc([N+](=O)[O-])ccc1C(=O)Nc1cccc2ccccc12`, the activation is -0.79%.

Take `CC(=O)Cc1nsc(Nc2cccc(Cl)c2C)n1`: the activation is 6.59%.

With `CN(C)c1ncc(/C=C2/C(=O)NC(=S)N(c3ccccc3F)C2=O)cn1`, the activation is 0.14%.

With `Cc1[nH]c2ccc(OCc3ccccc3)cc2c1CCNC(=O)COc1ccc(F)cc1F`, the activation was -2.17%.

With `C=CCNC(=O)c1cccc(NS(=O)(=O)c2ccc(Cl)cc2)c1`, the activation was 4.37%.
